Pf Dd2 inh = qHTS Primary assay for Inhibitors of Plasmodium falciparum Dd2 growth in vitro. P. falciparum Dd2 growth, SYBR Green, 72 h. 4.3% of 120,000 active. Potency, µM (highest dose often 28.9 µM), hits mostly inhibitors. AID 1347417, 2020; active means well fitted inhibition curve with a large enough effect; further: nearly all actives have a fitted effect of over 65% in size
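Infected erythrocytes (Dd2, 0.3% parasitemia, 2.5% hematocrit final) are added to compound in RPMI-1640/Albumax II medium, grown 72 h at 37C in low oxygen, then lysed with saponin/Triton-X containing SYBR Green and read by fluorescence.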
Numbers stand for hits; – = inactive; [ ] = another dose, or the depositor's remark. This is one part of a sample in which hits are shown more often than they occur.

SMILES	Pf Dd2 inh
COc1ccc2nc(C[C@@H]3C[C@@H](C(C)C)[C@H](CNC(=O)NC4CCCCC4)C=C3C)[nH]c2c1	–
Cc1nc(N2CCN(C)CC2)ncc1C(=O)N1C[C@@H](C)[C@](O)(C2CC2)C1	–
COc1ccc(OC2CN(Cc3ccsc3)C2)cc1	–
COc1cc(=O)n2c(c1C(=O)Nc1ccc(C)c(Cl)c1)CCCC2	–
Cc1ccsc1CN1CCC2(CC1)Cc1ccccc1CNC2=O	–
Cc1cc(C(=O)N2CCC(=O)N(Cc3ccc(F)cc3)C(C(C)C)C2)n[nH]1 (stereo not drawn)	–
Cn1cc(S(=O)(=O)N2CCCCCC2)cc1C(=O)NCc1ccc(F)cc1	–
NC(=O)[C@H](Cc1cccs1)NC(=O)[C@@H]1[C@@H](NC(=O)Nc2ccc(F)cc2F)CCN1C(=O)c1cnccn1	–
CO[C@H]1C(=O)N(C(C)C)[C@H]1C1CCN(Cc2cccc(F)c2)CC1	–
CS(=O)(=O)N1CCC(C2CCN(C(=O)c3ccc(F)c(Cl)c3)C2)CC1 (stereo not drawn)	–
c1ccc(CCc2nnc3n2CCNCC3)cc1	–
COc1ccc(-n2c(=O)c3c(n2Cc2ccccc2)CN(C(=O)c2ccnn2C)CC3)cc1	–
Cc1ccc(C)c(NC2=C(c3ccc(C(F)(F)F)cc3)C(=O)c3ccccc32)c1	1.41µM
COC[C@@H]1CN(S(=O)(=O)c2ccccc2F)C[C@H]1c1ccncc1	–
CCCOc1ccc(CN2C[C@@H](CO)[C@H](c3ccccn3)C2)cc1	2.8µM
CC(NC(=O)CCc1conc1-c1ccccc1)c1ccc(F)cc1 (stereo not drawn)	–
Cc1cc(Oc2nc3ccccn3c(=O)c2/C=C(\C#N)c2nc3ccccc3s2)ccc1Cl	–
Cc1cccc(NC(=O)Cn2c(=O)n(CC3CCC(C(=O)NCCc4ccccc4)CC3)c(=O)c3ccccc32)c1 (stereo not drawn)	11µM
COc1cccc(-c2noc(CC3CCN(C(=O)c4ccc(N(C)C)cc4)CC3)n2)c1	5.01µM
COc1ccc(Cl)cc1NC(=O)CN1C(=O)NC2(CCCCC2)C1=O	–
COCC(=O)NC1CCC12CCN(S(=O)(=O)C(C)C)CC2 (stereo not drawn)	–
CC(C)c1nc2ccc(C(=O)NCCCN3CCN(c4cccc(Cl)c4)CC3)cc2o1	–
COCc1ccc(CNCc2cccnc2N2CCCC(O)C2)o1 (stereo not drawn)	–
COc1cccc(CNC(=O)c2ccc3c(c2)c(C)c(C)n3Cc2ccccc2)c1	–
Cc1ccc(C)c(Cn2c3ccccc3c3cnn(CC(=O)N4CCCCC4)c(=O)c32)c1	–
SMILES	Pf Dd2 inh
O=C(N[C@H]1CCN2C(=O)N(c3cccc4nsnc34)C(=O)[C@@H]2C1)c1ccc(F)c(Cl)c1	–
CCc1noc(CN2CCOc3c(O)cc(-c4ccccc4C)cc3C2)n1	–
Oc1cc(-c2cccc(Cl)c2)cc2c1OCCN(c1cc(C3CC3)ncn1)C2	–
COc1ccc(NC(=O)c2nnn3cc(C)[nH]c(=O)c23)cc1OC	–
Cc1c(C(=O)Nc2ccc(Br)cc2F)oc2ccc(S(=O)(=O)N3CCC4(CC3)OCCO4)cc12	12.6µM
O=C(CC1CCOCC1)N1CCC(Cc2ccccc2)CC1	–
CC(C)(c1nc(-c2cccnn2)no1)n1cccc1	–
CC(C)c1nnc(C2CN(C(=O)c3cnccn3)CC23CCOCC3)o1 (stereo not drawn)	–
COc1ccc(CNC(=O)C2(c3ccc(NS(C)(=O)=O)cc3)CCCCC2)cc1	–
O=C(Nc1cccc(Cl)c1)N1CC(n2cc(COc3ccccc3)nn2)C1	7.94µM
Cc1cc(F)ccc1NC(=O)c1ccc2nc(Cc3ccccc3)oc2c1	–
COc1cc(F)cc(-c2cnc3[nH]cc(CC(=O)NCc4cccnc4)c3c2)c1	–
COc1ccc(-c2nn(-c3ccccc3C)cc2CN2C[C@@H](C)O[C@@H](C)C2)cc1F	10µM
COc1ccc(Cl)cc1NC(=O)CSC1=Nc2ccccc2C2=NC(CC(=O)NCc3cccs3)C(=O)N12 (stereo not drawn)	11.2µM
Cc1ccc(NC(=O)NCCc2ncc(C)n2C2CCC2)cc1C	–
CC1(C)[C@H](Cc2cc(-c3ccc(F)cc3)on2)C[C@@H]1NCc1cccnc1	7.9µM
COCCCNc1nc2c(-c3ccccc3)nnn2c2ccccc12	7.9µM
NCCN1C(=O)CO[C@H](c2ccc(NC(=O)NCc3ccccc3)cc2)[C@H]1CO	–
CN(C)Cc1cc(CC2(NCc3ccccc3Cl)COC2)no1	–
COCCNC(=O)c1ccc2c(c1)ncn2-c1cc(C)ccc1OC	–
CCOc1ccc(C(=O)c2cn(Cc3ccccc3OC)c3cc4c(cc3c2=O)OCCO4)cc1	–
O=C1Nc2ccccc2C12CCN(Cc1cccnc1)C2 (stereo not drawn)	–
Cc1ccc(CC(=O)N2CCC(c3n[nH]c(=O)n3-c3ccccc3)CC2)cc1	–
O=C(NCc1ccccc1)c1ccccc1OC1CN(Cc2ccsc2)C1	3.98µM
O=C(CN1CCCCCC1)N1CCC2(CC1)CN(Cc1ccccc1)CC2CO (stereo not drawn)	–
SMILES	Pf Dd2 inh
CCN(C(=O)Cn1ccn2nc3c(c2c1=O)CCCC3)c1ccccc1	–
CN1C(=O)COC[C@@H]1[C@H](O)c1ccc(NC(=O)C2CCC2)cc1	–
O=C(O)COCC(=O)N1CC[C@@H]2[C@H]1C(=O)N(c1ccc(F)c(Cl)c1)C(=O)N2Cc1ccccc1	–
c1ccc(CC2=NOC3(CCN(C4COC4)CC3)C2)cc1	–
COc1ccc(Nc2cc(C(=O)NCCc3ccccc3)c3ccccc3n2)cc1OC	–
CCOc1ccc(-n2nc3ccc(NC(=O)COc4ccccc4)cc3n2)cc1	–
Cc1ccc(OCc2nc(C3CCN(S(=O)(=O)Cc4ccccc4F)C3)no2)cc1 (stereo not drawn)	–
COc1ccc(-c2noc(-c3nnn4c3COC(c3ccc(C)cc3C)C4)n2)cc1OC (stereo not drawn)	–
CC1(C(=O)Nc2ccc(F)cc2)CN(Cc2ccccc2)Cc2ccc(N3CCOCC3)nc21 (stereo not drawn)	6.3µM
Cc1ccc(C(=O)N2CCC(CCC(=O)NC3CC3)CC2)cc1	–
CCOc1ccc(Cn2nnc(C(=O)Nc3ccc(Cl)cc3)c2N)cc1	–
Cc1ccc(C(=O)N2CCCC3(CC(c4ccccn4)=NO3)C2)cc1 (stereo not drawn)	–
Cc1ccc(-n2ncc(C(=O)N3CCN(c4ccccc4F)CC3)c2C2CCN(C(=O)OC(C)(C)C)CC2)cc1C	–
COc1ccc(C(=O)N[C@H]2C[C@@H](Cc3cc(-c4ccccc4)on3)C2(C)C)cc1	4.5µM
OC[C@@H]1O[C@H](CNC2CCOCC2)[C@H](N2CCN(c3ccc(F)cc3)CC2)[C@@H]1O	–
CC(C)(C)c1nc(N2CCOCC2)ncc1C(=O)O	–
COc1ccc2[nH]c(CN3CCC(CCC(=O)NCc4ccc(F)cc4)CC3)c(C)c2c1	–
COCCN1Cc2ccc(Nc3ccc(OC)cc3)nc2C(C)(C(=O)NC(C)C)C1 (stereo not drawn)	13µM
CN1CCN(C(=O)c2cnn(-c3ccc(F)cc3F)c2C2CCN(C(=O)OC(C)(C)C)CC2)CC1	–
CC(NC(=O)COc1ccc(NC(=O)C2CC2)cn1)c1cccs1 (stereo not drawn)	–

Source: PubChem BioAssay (National Center for Advancing Translational Sciences (NCATS))
